# Only some compounds are listed: those with a hit (about 2.8% of all), similar ones and a draw of the others.
# PP5 primary = blocks human protein phosphatase 5 activity; P53041; purified PP5c, OMFP substrate fluorescence; inhibition, % at 6.7 µM; 0.18% of 320,000 active;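 active means inhibition above the campaign's mean inhibition across all tested compounds plus 3 SD, cut at about 9.5% in these data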;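 further: 0% = DMSO only and 100% = 100 µM cantharidin control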
# IDE inh = inhibits human insulin-degrading enzyme in HEK cells; FAbetaB cleavage, fluorescence polarization; 0.41% of 320,000 active; inhibition, % at 5.59 µM; P14735;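 active means percent inhibition above the average of all tested compounds plus 3 SD, set per screening campaign, cut at about 16% in these data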;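 further: IDE supplied by intact live HEK cells; FP after avidin binding of uncleaved biotin substrate so inhibition keeps polarization high; 0% = DMSO wells and 100% = 60 µM reference IDE inhibitor Ii1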
# PP1 counter = counter-screen for PP5 inhibitors: inhibitors of human PP1-alpha; 0.9% of 320,000 active; AID 2235; P62136; purified PP1alpha, OMFP fluorescence; inhibition, % at 6.7 µM;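 active means inhibition above the mean inhibition of all tested compounds plus 3 SD, computed separately for each screening campaign, cut at about 15% in these data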
# IDE cell activ = IDE (human) activation, cell-based; P14735; HEK cells, FAbeta-B cleavage, fluorescence polarization; 0% vehicle, 100% cell-free pure enzyme wells; activation, % at 5.96 µM; 0.073% of 340,000 active; AID 493087;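 active means activation above the mean of all tested compounds plus 3 SD, set per screening campaign, cut at about 17% in these data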
# Granule exo inh = blocks lytic granule exocytosis. AID 651702. 0.66% of 360,000 active. TALL-104 LAMP-1 surface exposure, flow cytometry; cells stimulated with thapsigargin and PMA. inhibition, % at 10 µM;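 active means inhibition above about 55%, limit read from the data; inconclusive means no clear call, values can overlap the other calls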
# SKKanGAS inh = blocks kanamycin growth of S. pyogenes SKKanGAS strain | inhibition, % at 7.5 µM | BacTiter-Glo, 6 h | AID 1662 | 1.3% of 300,000 active;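 active means mean replicate score, as percent of positive control median, at least 50; inconclusive means mean below 50 but one replicate at or above 50; inactive means mean and every replicate below 50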;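 further: strain carries kanamycin resistance gene driven by streptokinase promoter and grows in 40 µg/ml kanamycin; loss of luminescence reflects streptokinase promoter inhibition or plain growth inhibition; 0% = median of DMSO wells and 100% = positive control at its reference dose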
# * = called active by the depositor; u = inconclusive; x = no result shown.
SMILES,PP5 primary,IDE inh,PP1 counter,IDE cell activ,Granule exo inh,SKKanGAS inh
O=C(NC(C(=O)N/N=C/c1cccc2ccccc12)c1n[nH]c(=O)c2ccccc12)c1ccccc1 (centres undefined),4.0,3.2,4.8,0.1,-5.8,5.4
CC1CCN(S(=O)(=O)c2ccc(N/N=C(/C#N)C(N)=O)cc2)CC1,-1.4,-5.8,0.3,1.4,1.1,-22.0
CCCCc1ccc(NC(=S)NCc2ccc(OC)cc2)cc1,3.4,0.5,1.0,-0.3,0.2,-11.3
O=C(/C=C/c1ccc2ccccc2n1)c1cc(Cl)ccc1O,-0.9,6.6,4.4,0.8,12.9,3.2
CC(C)(C)n1nnnc1C(c1ccccc1)N1CCN(c2ccccn2)CC1 (centres undefined),x,x,x,x,1.5,x
CC(Oc1ccc(Cl)cc1Cl)C(=O)NC1=NN(c2ccccc2)C(=O)C1 (centres undefined),4.3,1.3,16.6*,6.5,3.8,93.9*
N#CCSc1nc2ccccc2c(=O)n1CC1CCCC1,-0.2,-6.9,2.5,4.0,-4.2,14.6
O=C(c1ccc(Nc2cccc(C(F)(F)F)c2)nc1)N1CCCC1,-1.7,5.3,-2.3,0.3,14.3,11.9
CCOC(=O)Cc1csc(NC(=O)c2cc(=O)c3ccccc3o2)n1,-0.3,-0.9,0.3,-0.5,-1.8,-5.0
COc1cc(C(=O)NC(=S)NNC(=O)c2cnccn2)cc(OC)c1OC,0.9,-0.6,10.2,0.9,-8.8,14.6
CC(=O)NC(c1ccc(Cl)cc1Cl)c1ccc2cccnc2c1O (centres undefined),x,x,x,0.5,13.2,73.2*
CCCn1c(=O)c(C(=O)N/N=C/c2ccc(F)cc2)c(O)c2ccccc21,3.2,7.5,-6.5,-5.4,1.1,103.1*
Cc1ccccc1C1(CCN2CCCCC2)CCOC(C)(C)C1 (centres undefined),0.1,3.6,-2.6,-2.5,-1.3,-0.1
CC(C)(Oc1ccc(Cl)cc1)C(=O)NC1=NN(c2ccccc2)C(=O)C1,0.8,4.3,12.3,6.3,-4.3,94.5*
CC(O)[C@H]1CC[C@H]2[C@@H]3CC[C@H]4C[C@@H](O)CC[C@]4(C)[C@H]3/C(=N/O)C[C@]12C (some centres undefined),2.7,8.8,3.5,-2.8,82.0*,0.5
N#C/C(=C\c1ccc([N+](=O)[O-])o1)C(=O)Nc1ccc(F)cc1,1.1,12.2,3.0,-9.9,86.2*,6.3
c1cc(-c2ccc3nncn3c2)ccc1CN1CCOCC1,x,x,x,x,-8.9,x
CCN(CC)S(=O)(=O)c1ccc(C(=O)Nc2nnc(CSC)o2)cc1,-0.4,-1.5,8.1,1.5,1.4,0.6
O=C(NC(=S)Nc1ccccc1N1CCCCC1)c1ccc(F)cc1Cl,2.7,2.1,-2.8,-3.3,6.7,49.6*
COc1ccccc1C(=O)Nc1nnc(-c2ccc3c(c2)CCCC3)o1,2.7,1.6,6.7,-0.1,1.0,58.4*
Cc1[nH]n2c(=O)c3c(nc2c1-c1cccc2ccccc12)CCC3,-1.1,-2.6,-1.5,-2.9,3.5,3.5
O=C(Nc1nnc(C2=COCCO2)o1)c1ccc(Br)cc1,2.1,-2.5,5.4,1.3,-2.2,101.1*
O=C(CN1C(=O)NC2NC(=O)NC21)N/N=C/c1ccccc1F (centres undefined),2.1,7.0,-5.7,x,x,2.5
CC1=NN(c2nc(N)nc(/C(C#N)=C/c3ccc([N+](=O)[O-])o3)n2)C(C)(C)C1,x,x,x,3.1,83.1*,x
Cc1cccc(C)c1NC(=O)C1(C)CN(S(C)(=O)=O)CC(=O)N1CCc1ccccc1F (centres undefined),x,x,x,x,-5.1,x
SMILES,PP5 primary,IDE inh,PP1 counter,IDE cell activ,Granule exo inh,SKKanGAS inh
Cc1cc(-c2csc(NC(=O)c3ccc(C#N)cc3)n2)c(C)n1Cc1ccco1,0.3,5.9,16.6*,4.3,1.6,13.4
CCc1ccc(N=C2NC(=O)/C(=C/c3cc(OC)c(O)c(OC)c3)S2)cc1,x,x,x,-47.4,13.1,59.0*
COc1ccc(Cl)c2sc(N3CCN(C(C)=O)CC3)nc12,1.7,1.7,-10.2,1.6,8.7,-6.0
CO[C@@]1(NC(=O)C2SC(=C(C(N)=O)C(=O)O)S2)C(=O)N2C(C(=O)O)=C(CSc3nnnn3C)CS[C@@H]21 (some centres undefined),1.0,0.5,1.3,6.1,12.8,x
CCCOC(=O)c1ccc(Oc2cn[nH]c2-c2ccc(OCC(=O)NN)cc2O)cc1,2.2,-4.8,2.9,4.1,3.2,82.8*
CCOc1ccc(-c2nc3n(c(=O)c2C#N)CCCS3)cc1,3.2,4.9,2.7,0.5,-4.9,57.6*
Cc1ccc(CN(C(=O)Cn2nnc3ccccc32)C(C(=O)NCc2ccco2)c2cccs2)cc1 (centres undefined),5.2,-7.3,16.6*,-5.7,-1.8,13.5
NC(=O)c1ccc(NC(=O)COC(=O)c2c3c(nc4ccccc24)/C(=C\c2cccs2)CCC3)cc1,3.1,0.9,-1.6,5.1,-2.4,91.0*
NC(=S)NN=C1c2ccccc2-c2ccccc21,2.3,0.9,3.7,-1.5,19.4,3.8
O=C(Nc1cccc(Cl)c1N1CCCCC1)c1ccc2c(c1)OCCO2,0.4,1.9,1.3,-1.1,3.4,62.0*
CCc1[nH]nc(C(=O)N2CCCC(N3CCN(c4ccccc4C)CC3)C2)c1C (centres undefined),-7.4,-2.4,-8.5,0.4,-8.7,-21.6
O=C(Cc1ccccc1)NNC(=S)NC(=O)c1cccs1,2.8,7.3,8.2,x,-0.4,79.4*
C/C(=N\Nc1nc2ccccc2[nH]1)c1ccc2c(c1)OCCO2,0.9,0.2,1.6,4.2,0.4,16.9
CCCCCCC(=O)NNC(=O)c1c(O)c2ccccc2n(CCC)c1=O,1.6,0.3,3.9,0.8,1.9,92.3*
OCCn1nc(-c2ccccc2)cc1-c1ccccc1,-0.3,1.9,0.4,-4.8,-4.8,0.1
O=C(C1=C(O)C(=O)N(c2ccccc2)C1c1ccc([N+](=O)[O-])cc1)c1cccs1 (centres undefined),1.2,4.3,4.4,2.0,2.9,59.4*
CC(C)n1cc(CN2CCN(C)C(CCO)C2)c2ccccc21 (centres undefined),-7.2,4.2,-9.2,2.4,18.9,0.0
CCCCC1CN2CCc3c([nH]c4ccccc34)C2(C)C1 (centres undefined),-0.2,-1.4,1.4,2.1,5.5,-4.5
CN(C)c1ccc(/C=C/c2c([N+](=O)[O-])c(=O)n(C)c(=O)n2C)cc1,x,x,x,2.4,6.2,52.3*
CN(c1cccc(Cl)c1)S(=O)(=O)c1cccc(C(=O)Nc2nc3ccccc3[nH]2)c1,4.0,10.5,10.9,3.5,28.9,89.6*
CC(C)c1nnc(NC(=O)c2c(O)c3cccc4c3n(c2=O)CCC4)s1,1.0,3.5,2.1,8.6,-1.1,90.4*
CCCOc1ccc(/C=C/c2c([N+](=O)[O-])c(=O)n(C)c(=O)n2C)cc1,0.9,-2.7,0.9,-0.5,-5.0,50.4*

# Assay outcomes deposited in PubChem BioAssay by several laboratories.
